Measured values: ChEMBL document CHEMBL3988442, “University of Dundee, Small-Polar-MMV Screening Library” (2021)
For some assays here: Potency and affinity values are given separately.

Assays:
Parameters in all cases: scale not given: direction of the effect not stated beside the values
[1] = biological target: Protein translocase subunit SecA (Escherichia coli (strain K12)) (UniProt P10408); assay: Assay to Identify E. coli SecA ATPase Inhibitors; format: functional; conditions: 30 µM
[2] = biological target: T1, Ubiquitin-activating enzyme e1, putative (Leishmania donovani (strain BPK282A1)) (UniProt E9BSI1); assay: Leishmania donovani Ubiquitin Activating Enzyme (LdE1); format: functional; conditions: 30 µM
T1 sequence (whole entry): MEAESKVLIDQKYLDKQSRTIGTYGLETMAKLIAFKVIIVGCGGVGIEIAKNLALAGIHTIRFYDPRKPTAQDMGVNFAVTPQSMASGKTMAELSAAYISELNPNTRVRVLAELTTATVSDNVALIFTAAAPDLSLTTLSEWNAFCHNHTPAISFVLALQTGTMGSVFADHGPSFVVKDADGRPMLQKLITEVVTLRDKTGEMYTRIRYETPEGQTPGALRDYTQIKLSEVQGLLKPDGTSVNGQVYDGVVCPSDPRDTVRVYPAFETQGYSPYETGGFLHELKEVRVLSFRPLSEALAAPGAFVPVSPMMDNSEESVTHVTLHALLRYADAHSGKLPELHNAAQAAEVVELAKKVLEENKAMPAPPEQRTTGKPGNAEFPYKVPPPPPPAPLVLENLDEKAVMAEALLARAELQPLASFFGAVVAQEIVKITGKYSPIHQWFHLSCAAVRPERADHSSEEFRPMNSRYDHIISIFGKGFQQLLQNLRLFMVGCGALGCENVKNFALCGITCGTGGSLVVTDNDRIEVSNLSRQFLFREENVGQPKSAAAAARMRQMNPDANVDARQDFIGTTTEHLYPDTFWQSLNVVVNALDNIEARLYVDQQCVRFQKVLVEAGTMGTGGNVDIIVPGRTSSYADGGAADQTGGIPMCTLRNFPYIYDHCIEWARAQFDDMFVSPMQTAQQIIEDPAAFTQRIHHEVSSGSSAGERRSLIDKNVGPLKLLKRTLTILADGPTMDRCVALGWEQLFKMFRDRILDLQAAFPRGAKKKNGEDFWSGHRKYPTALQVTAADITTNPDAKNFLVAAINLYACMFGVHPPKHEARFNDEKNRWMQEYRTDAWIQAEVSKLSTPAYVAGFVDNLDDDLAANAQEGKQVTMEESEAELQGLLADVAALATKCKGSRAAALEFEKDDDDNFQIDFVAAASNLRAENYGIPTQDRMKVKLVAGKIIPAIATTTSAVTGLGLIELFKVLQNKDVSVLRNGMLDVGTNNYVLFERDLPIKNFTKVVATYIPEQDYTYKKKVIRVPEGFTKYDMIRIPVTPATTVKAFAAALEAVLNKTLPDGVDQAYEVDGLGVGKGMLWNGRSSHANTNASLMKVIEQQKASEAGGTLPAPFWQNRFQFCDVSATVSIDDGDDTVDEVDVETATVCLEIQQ

[3] = biological target: Sialic acid-binding Ig-like lectin 9 (Homo sapiens) (UniProt Q9Y336); assay: Hs-Siglec9 ALPHAscreen SOP 20170721; conditions: 10 µM
[4] = tested on: Trypanosoma cruzi; assay: Trypanosoma cruzi phosphomannomutase and mannose-1-phosphate guanylyltransferase assay; format: functional; conditions: 10 µM
[5] = biological target: T2, Arginase-2, mitochondrial (Homo sapiens) (UniProt P78540); assay: in vitro enzyme assay to detect the production of urea directly proportional to the activity of Arginase II; format: functional; conditions: 33.3 µM; further: in the data most compounds retested in dose-response had high values
T2 sequence (whole entry): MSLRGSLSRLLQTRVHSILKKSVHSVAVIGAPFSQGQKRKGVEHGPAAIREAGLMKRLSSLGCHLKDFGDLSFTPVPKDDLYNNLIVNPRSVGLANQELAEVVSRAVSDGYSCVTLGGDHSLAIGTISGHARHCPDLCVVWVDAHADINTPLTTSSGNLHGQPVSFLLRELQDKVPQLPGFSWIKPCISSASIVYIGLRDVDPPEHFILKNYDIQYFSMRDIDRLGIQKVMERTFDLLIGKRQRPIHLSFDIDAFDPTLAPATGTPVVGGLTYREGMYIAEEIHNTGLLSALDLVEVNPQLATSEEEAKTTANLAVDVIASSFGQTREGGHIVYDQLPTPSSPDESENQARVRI

[6] = biological target: T3, Proteasome subunit beta (Trypanosoma cruzi) (UniProt O96673); assay: Trypanosoma cruzi proteasome chymotrypsin-like activity (TcProtChymo) assay.; further: in the data most compounds retested in dose-response had high values; format: functional; conditions: 9.37 µM
T3 sequence (whole entry): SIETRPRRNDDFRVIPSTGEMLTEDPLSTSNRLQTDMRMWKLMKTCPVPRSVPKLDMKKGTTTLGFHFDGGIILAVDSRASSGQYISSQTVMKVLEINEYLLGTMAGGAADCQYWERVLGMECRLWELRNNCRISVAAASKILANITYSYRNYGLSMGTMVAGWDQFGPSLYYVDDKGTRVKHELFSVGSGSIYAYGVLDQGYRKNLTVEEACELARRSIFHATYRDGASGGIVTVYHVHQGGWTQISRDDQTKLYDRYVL

[7] = organism: Homo sapiens; assay: To identify inhibition of the IFN signalling (Jak-Stat) pathway via expression of an eGFP reporter gene under the control of an IFN-stimulated response element (ISRE) containing MxA promoter.; format: functional; conditions: 30 µM
[8] = biological target: T4, Tyrosyl-tRNA synthetase, putative (Trypanosoma cruzi (strain CL Brener)) (UniProt Q4DSP6); assay: Trypanosoma cruzi tyrosyl tRNA synthetase (TcYRS) _High Tyrosine SOP; format: functional; conditions: 30 µM; further: in the data most compounds retested in dose-response had high values
T4 sequence (whole entry): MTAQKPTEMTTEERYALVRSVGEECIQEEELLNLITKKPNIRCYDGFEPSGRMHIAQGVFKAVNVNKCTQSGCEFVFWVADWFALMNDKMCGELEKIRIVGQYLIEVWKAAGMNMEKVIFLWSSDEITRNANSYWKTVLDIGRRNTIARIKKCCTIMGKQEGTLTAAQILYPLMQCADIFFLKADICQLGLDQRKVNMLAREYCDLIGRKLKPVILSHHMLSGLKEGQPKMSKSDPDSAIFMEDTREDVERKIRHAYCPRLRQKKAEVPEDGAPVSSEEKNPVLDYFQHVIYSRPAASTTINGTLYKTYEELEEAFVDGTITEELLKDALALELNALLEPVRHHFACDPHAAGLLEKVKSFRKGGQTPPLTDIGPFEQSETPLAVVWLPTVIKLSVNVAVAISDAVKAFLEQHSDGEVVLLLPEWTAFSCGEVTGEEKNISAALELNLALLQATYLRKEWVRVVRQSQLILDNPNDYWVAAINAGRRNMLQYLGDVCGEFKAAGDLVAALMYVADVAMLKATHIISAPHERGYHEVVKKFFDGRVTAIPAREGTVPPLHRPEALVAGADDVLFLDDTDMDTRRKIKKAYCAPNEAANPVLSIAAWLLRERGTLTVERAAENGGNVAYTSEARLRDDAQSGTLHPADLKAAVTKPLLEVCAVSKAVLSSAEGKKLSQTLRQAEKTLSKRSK

[9] = biological target: T4, Tyrosyl-tRNA synthetase, putative (Trypanosoma cruzi (strain CL Brener)); assay: Trypanosoma cruzi tyrosyl tRNA synthetase (TcYRS) SOP; format: functional; conditions: 30 µM
[10] = biological target: Chromo domain-containing protein 1 (Saccharomyces cerevisiae (strain ATCC 204508 / S288c) (Baker's yeast)) (UniProt P32657); assay: ScCHD-1 Enzyme Inhibition Assay; format: functional; conditions: 30 µM; further: in the data most compounds retested in dose-response had high values
Chain of Chromo domain-containing protein 1 (Saccharomyces cerevisiae (strain ATCC 204508 / S288c) (Baker's yeast)) (P32657 whole entry, the tested form may be a part): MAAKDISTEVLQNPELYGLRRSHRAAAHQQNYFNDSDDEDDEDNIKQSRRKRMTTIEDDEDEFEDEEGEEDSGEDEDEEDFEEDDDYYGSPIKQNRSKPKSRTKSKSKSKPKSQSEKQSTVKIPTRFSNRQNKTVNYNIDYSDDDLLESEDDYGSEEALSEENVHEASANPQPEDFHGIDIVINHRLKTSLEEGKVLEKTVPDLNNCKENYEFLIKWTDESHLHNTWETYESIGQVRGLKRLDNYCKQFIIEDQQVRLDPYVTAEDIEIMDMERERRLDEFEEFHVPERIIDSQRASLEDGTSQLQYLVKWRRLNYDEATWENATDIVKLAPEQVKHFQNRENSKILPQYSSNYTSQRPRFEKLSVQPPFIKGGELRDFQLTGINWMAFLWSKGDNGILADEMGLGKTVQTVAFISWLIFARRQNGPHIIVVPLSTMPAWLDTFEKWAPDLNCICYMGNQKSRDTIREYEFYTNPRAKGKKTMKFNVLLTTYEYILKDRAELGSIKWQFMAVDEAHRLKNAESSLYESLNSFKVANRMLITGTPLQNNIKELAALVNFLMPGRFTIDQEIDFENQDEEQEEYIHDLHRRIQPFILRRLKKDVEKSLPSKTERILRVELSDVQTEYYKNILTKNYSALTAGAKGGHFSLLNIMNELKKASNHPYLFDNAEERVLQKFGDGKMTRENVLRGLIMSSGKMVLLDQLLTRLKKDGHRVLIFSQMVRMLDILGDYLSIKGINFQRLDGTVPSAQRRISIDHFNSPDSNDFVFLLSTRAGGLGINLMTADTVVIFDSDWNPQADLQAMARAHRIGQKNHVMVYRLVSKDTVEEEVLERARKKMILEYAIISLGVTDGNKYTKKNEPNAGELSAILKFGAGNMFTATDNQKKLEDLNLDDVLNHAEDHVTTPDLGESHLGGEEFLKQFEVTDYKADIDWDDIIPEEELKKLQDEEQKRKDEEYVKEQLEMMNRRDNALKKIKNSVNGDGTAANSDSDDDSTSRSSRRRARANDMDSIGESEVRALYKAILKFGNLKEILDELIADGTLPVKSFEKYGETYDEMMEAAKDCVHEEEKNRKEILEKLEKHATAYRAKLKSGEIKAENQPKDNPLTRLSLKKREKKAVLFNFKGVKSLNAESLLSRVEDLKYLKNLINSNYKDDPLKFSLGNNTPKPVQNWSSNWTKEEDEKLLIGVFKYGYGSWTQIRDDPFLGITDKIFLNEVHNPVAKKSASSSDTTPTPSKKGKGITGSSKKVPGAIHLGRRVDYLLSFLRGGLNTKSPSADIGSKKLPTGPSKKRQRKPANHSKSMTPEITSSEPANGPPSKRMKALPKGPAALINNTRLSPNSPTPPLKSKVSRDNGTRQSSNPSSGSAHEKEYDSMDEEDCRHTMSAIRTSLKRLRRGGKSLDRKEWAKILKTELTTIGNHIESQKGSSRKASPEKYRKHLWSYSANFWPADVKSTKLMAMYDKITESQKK

Chain of Sialic acid-binding Ig-like lectin 9 (Homo sapiens) (Q9Y336 whole entry): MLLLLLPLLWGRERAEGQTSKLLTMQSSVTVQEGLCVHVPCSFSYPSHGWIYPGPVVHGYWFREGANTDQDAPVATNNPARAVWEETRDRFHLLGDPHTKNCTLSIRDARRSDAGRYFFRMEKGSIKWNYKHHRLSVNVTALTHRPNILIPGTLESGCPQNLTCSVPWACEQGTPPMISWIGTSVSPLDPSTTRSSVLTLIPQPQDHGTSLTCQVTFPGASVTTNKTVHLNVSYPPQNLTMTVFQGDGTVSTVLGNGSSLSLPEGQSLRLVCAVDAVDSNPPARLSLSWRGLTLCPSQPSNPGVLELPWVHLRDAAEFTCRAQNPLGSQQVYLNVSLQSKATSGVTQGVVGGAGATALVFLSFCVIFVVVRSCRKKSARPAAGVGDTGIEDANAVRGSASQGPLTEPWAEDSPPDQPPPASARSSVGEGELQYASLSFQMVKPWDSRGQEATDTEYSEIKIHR
Chain of Protein translocase subunit SecA (Escherichia coli (strain K12)) (P10408 whole entry): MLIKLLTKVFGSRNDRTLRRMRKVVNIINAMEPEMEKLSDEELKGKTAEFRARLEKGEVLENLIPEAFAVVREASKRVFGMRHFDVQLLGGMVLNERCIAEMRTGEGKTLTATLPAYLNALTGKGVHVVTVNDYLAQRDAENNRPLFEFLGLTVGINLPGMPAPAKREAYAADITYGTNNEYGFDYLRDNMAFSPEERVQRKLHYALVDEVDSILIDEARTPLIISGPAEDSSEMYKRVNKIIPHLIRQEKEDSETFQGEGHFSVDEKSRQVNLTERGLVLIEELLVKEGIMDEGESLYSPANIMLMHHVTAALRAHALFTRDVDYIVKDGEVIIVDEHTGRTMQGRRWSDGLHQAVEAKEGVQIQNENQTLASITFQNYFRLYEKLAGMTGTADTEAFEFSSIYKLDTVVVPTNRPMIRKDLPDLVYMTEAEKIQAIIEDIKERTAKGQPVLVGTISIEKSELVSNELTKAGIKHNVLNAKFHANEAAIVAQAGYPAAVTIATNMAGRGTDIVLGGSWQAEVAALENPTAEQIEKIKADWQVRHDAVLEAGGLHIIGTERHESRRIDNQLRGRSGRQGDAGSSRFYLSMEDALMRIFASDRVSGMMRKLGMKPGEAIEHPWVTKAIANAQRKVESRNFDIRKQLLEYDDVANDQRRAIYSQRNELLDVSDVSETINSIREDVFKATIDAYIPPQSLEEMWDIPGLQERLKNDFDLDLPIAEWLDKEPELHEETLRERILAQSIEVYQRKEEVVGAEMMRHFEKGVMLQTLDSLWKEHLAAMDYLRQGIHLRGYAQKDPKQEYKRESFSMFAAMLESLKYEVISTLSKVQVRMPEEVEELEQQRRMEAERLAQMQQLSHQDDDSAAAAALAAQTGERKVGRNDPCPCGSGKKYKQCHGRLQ

Structure (SMILES) | Percent Effect [1] | Percent Effect [2] | Percent Effect [3] | Percent Effect [4] | Percent Effect [5] | Percent Effect [6] | Percent Effect [7] | Percent Effect [8] | Percent Effect [9] | Percent Effect [10]
Cc1noc(C)c1C(=O)N1CC[C@H]2C[C@@H](c3ccncn3)O[C@@H]2C1 | -7.73% | 6.49% | 0.544% | -1.46% | -2.43% | 11.7% | -4.26% | 5.79% | 15.4% | -2%
COc1ccccc1OCC(=O)NS(=O)(=O)c1ccc(C)s1 | -1.64% | 5.2% | 0.674% | -0.746% | 7.58% | 6.49% | 5.05% | 0.98% | 16.5% | -3.45%
O=C(O)c1cc(-c2cccnc2)cc(S(=O)(=O)N2CCCCCC2)c1 | -7.1% | 5.41% | 3.44% | -3.4% | 0.35% | 12.7% | 8.29% | 5.85% | -2.44% | -1.87%
Cc1ccc(NC(=O)C2CSCN2C(=O)c2cc[nH]n2)c(C)c1 (stereo not given) | -2.87% | 5.13% | 9.07% | 4.79% | -0.41% | 0.768% | -8.73% | 3.35% | 20.5% | -1.03%
Cc1c(F)cc(C(=O)O)cc1S(=O)(=O)Nc1cccc(C(F)F)c1 | -2.31% | -2.56% | 2.65% | 1.03% | 0.41% | 6.23% | 11.6% | -1.44% | -3.61% | -0.222%
Cn1cc(CC(=O)N2CCC(Nc3cccnn3)CC2)c2ccccc21 | -3.59% | 18.2% | 3.22% | 3.73% | -7.99% | 5.96% | 4.59% | 7.84% | 32.9% | -10.9%
CC(C)n1[nH]c(=O)c2c1NC(=O)CC2c1cccc(OC(F)F)c1 (stereo not given) | -3.01% | 2.7% | -4.26% | -8.63% | -1.75% | 16.1% | 27.6% | 1.6% | 2.44% | -5.54%
Cn1ccnc1CN1CCN(Cc2noc(-c3ccccc3)n2)CC1 | -3.61% | 10.7% | -0.35% | -6.02% | 3.99% | 7.55% | 13.5% | 3.68% | 7.69% | -9.67%
COc1ccccc1OCC(=O)NS(=O)(=O)c1ccc(Br)s1 | -3.35% | 5.2% | 18.6% | -2.61% | 2.66% | 6.14% | 1.82% | -1.96% | 7.06% | -3.46%
CN(Cc1cn2ccccc2n1)C1CCCN(c2cccnn2)C1 (stereo not given) | -0.768% | 26% | -7.59% | 0.187% | -4.71% | 15.1% | -3.7% | 7.84% | 18.8% | -9.66%
Cc1nnc(NC(=O)CN2CCCC(Cn3cncn3)C2)s1 (stereo not given) | -3.75% | 10.7% | 7.25% | 1.41% | 6.21% | 12.3% | -17.8% | 5.79% | 10.3% | -8.83%
COCCN1CCN(Cc2cccc(C(=O)N(C)C)c2)CC1C (stereo not given) | -1.22% | 18.7% | -4.75% | -1.61% | 2.66% | 7.72% | 6.69% | 3.68% | 7.69% | -8.7%
CC(C)CN1CCC2(CCN(C(=O)c3ccc(F)cc3)CC2)C1=O | -1.91% | 19.5% | 0.691% | 1.5% | 0% | 6.27% | -20.9% | 11.6% | 22.5% | -8.66%
CN(C)c1cc(C(=O)N2CCN(S(C)(=O)=O)CC2)ccn1 | -7.92% | 10.3% | -9.31% | -5.35% | -2.46% | 6.23% | 25.7% | 4.31% | 8.43% | -0.991%
COCC(=O)N1CCC2(CC1)CC(CC(=O)NC1CC1)c1ccccc12 (stereo not given) | -8.48% | -1.3% | 3.8% | -1.66% | -6.88% | -0.0883% | -8.57% | -0.526% | 5.13% | -0.682%
CC(C)N1CCN(C(=O)Nc2cnn(CC(N)=O)c2)CC1 | -3.33% | 17.9% | -17.7% | 9.67% | 0% | 11.7% | 5.26% | -3.35% | 22.9% | -6.52%
COc1cccc2c1OCC(C(=O)NC1CCN(S(C)(=O)=O)CC1)C2 (stereo not given) | -2.9% | 16.2% | 3.48% | 3.59% | 12.2% | 18.7% | 16.9% | 5.85% | 17.1% | 93.6%
O=C(c1cnccn1)N1CCCC2(COCCN(CC3CC3)C2)C1 (stereo not given) | -3.64% | -1.3% | -5.88% | -2.43% | -0.81% | 7.15% | -2.31% | -0.526% | 5.13% | -0.986%
c1ccc(CN2CCOCC3(CCN(C4CCOCC4)C3)C2)cc1 (stereo not given) | -5.53% | 6.49% | -8.07% | -4.58% | -3.24% | 22.9% | 8.96% | 3.68% | 10.3% | -0.0594%
CCc1ccsc1C(=O)N1CCN(CC(O)CC)CC1 (stereo not given) | -2.73% | 7.79% | 4.04% | 4.66% | -3.48% | 0.877% | -8.47% | 2.94% | 21.2% | -7.9%
COc1c(CNC2CCc3cc(F)ccc32)c(C)nn1C (stereo not given) | -0.933% | 7.79% | 8.9% | -0.187% | 5.94% | -1.23% | -9.97% | 3.92% | 9.41% | -0.439%
CCN(Cc1cccc2c1OCO2)C(=O)Nc1ccncc1 | -0.455% | -2.6% | 12.1% | -2.8% | -2.25% | 2.81% | 34.4% | 0.98% | 0% | 5.59%
Cc1ccc(CCC(=O)N2CCCC(n3cncn3)C2)c(C)c1 (stereo not given) | -4.25% | 8% | 2.16% | -6.02% | 0.444% | 2.63% | -1.21% | 5.79% | 2.56% | 1.81%
